# Assay results from PubChem BioAssay (NCI).
# Compounds without any hit were thinned out: in the full panel of roughly 83,000, 20% have a hit.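 Values shown are percent growth following 48 h exposure of cells in 96-well plates to a single concentration of compound; below 10 was considered active.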 Values without a mark were called inactive. Activity calls are given as the source filed them.
# Experiments:
# Assay in all cases: NCI-60 one-dose screen, 48 h (100 = growth as untreated, 0 = no growth, -100 = all killed)
# NCI-H23 lung = conditions: 10 µM unless noted
# NCI-H226 lung = conditions: 10 µM unless noted
# NCI-H322M lung = conditions: 10 µM unless noted
# NCI-H460 lung = conditions: 10 µM unless noted
# HOP-92 NSCLC = conditions: 10 µM
# NCI-H522 lung = conditions: 10 µM
# A549/ATCC NSCLC = conditions: 10 µM unless noted
# 786-0 renal = conditions: 10 µM unless noted
# COLO 205 colon = conditions: 10 µM unless noted
# DU-145 prostate = conditions: 10 µM unless noted
# K-562 leukemia = conditions: 10 µM unless noted
# MALME-3M melanoma = conditions: 10 µM unless noted
# MDA-MB-231 breast = conditions: 10 µM unless noted
# RXF 393 renal = conditions: 10 µM unless noted
# SF-268 CNS = conditions: 10 µM unless noted
# SF-295 CNS = conditions: 10 µM unless noted
# SF-539 CNS = conditions: 10 µM unless noted
# UACC-257 melanoma = conditions: 10 µM unless noted
# M14 melanoma = conditions: 10 µM unless noted
Structure (SMILES),growth (NCI-H23 lung),growth (NCI-H226 lung),growth (NCI-H322M lung),growth (NCI-H460 lung),growth (HOP-92 NSCLC),growth (NCI-H522 lung),growth (A549/ATCC NSCLC) [%],growth (786-0 renal),growth (COLO 205 colon) [%],growth (DU-145 prostate),growth (K-562 leukemia),growth (MALME-3M melanoma),growth (MDA-MB-231 breast),growth (RXF 393 renal),growth (SF-268 CNS),growth (SF-295 CNS),growth (SF-539 CNS),growth (UACC-257 melanoma) [%],growth (M14 melanoma)
O=C(/C=C/c1cccc(O)c1)c1cccc(-n2cc(-c3ccc(Cl)cc3)[nH]c2=O)c1,-19.5% (active),-48.7% (active),-0.035% (active),-4.62% (active),-35.6% (active),-48.6% (active),28.3,-74.7% (active),42.1,-69.8% (active),-18.4% (active),-36% (active),-17.3% (active),-61.1% (active),-68.3% (active),4.32% (active),-89.7% (active),22.1,-13% (active)
COC1NC(Cl)=C(C#N)C(C#N)(C#N)C1(C)C (configuration not stated),108%,108%,121%,114%,97.2%,104%,109,87.2%,124,94.2%,77.1%,146%,88.6%,3.25% (active),122%,115%,92.3%,102,59.1%
C=CCSc1nnc(COc2ccc3c(C)c(Cc4ccccc4)c(=O)oc3c2C)o1,102%,95%,99.2%,103%,100%,81.8%,101,102%,117,106%,96.2%,108%,104%,114%,101%,99.9%,101%,102,102%
Cc1nc(N)sc1C(=O)NCCO,106%,97.2%,127%,115%,-17.9% (active),34.5%,111,129%,126,105%,145%,-3.05% (active),101%,106%,98.6%,108%,105%,110,112%
O=S(=O)(O)CCI,102%,95.9%,101%,104%,103%,103%,114,106%,111,112%,112%,113%,104%,98.8%,104%,105%,102%,113,99%
COC(=O)C(C)[C@H]1CC[C@@H]2[C@]1(C)CC=C1[C@]23C=C[C@]2(C[C@@H](OC(C)=O)CC[C@]12C)C(C(=O)OC)C3C(=O)OC (some centres not stated),92.3%,89.8%,102%,101%,83.5%,96.8%,91.5,105%,98.8,99.6%,48.8%,73.1%,89.5%,102%,90.5%,88.4%,99.3%,97.5,96.5%
O=C(N/N=C/c1cc(Cl)ccc1O)C(=O)N/N=C/c1cc(Cl)ccc1O,80%,74.9%,61.6%,34.8%,51.9%,62.7%,52.6,65.2%,75.2,71.1%,51.9%,80.1%,76.5%,80.3%,56.5%,52.2%,57.3%,69.6,78.6%
CCC(CCCN1C(=O)c2ccccc2C1=O)Nc1cc(OC)cc2cccnc12 (configuration not stated),97.6%,107%,116%,112%,72.4%,103%,106,103%,119,102%,77.2%,142%,93.2%,-5.08% (active),119%,111%,93.4%,100,-100% (active)
